Tb PFK block: qHTS Assay to Find Inhibitors of T. brucei phosphofructokinase; ATP-dependent 6-phosphofructokinase (Trypanosoma brucei brucei), O15648; T. brucei PFK, ADP-Glo luminescence; Potency, µM (highest dose often 57.5 µM), inactives show at the highest dose activity, negative = inhibition, hits mostly inhibitors; actives 0.17% (n = 330,000); AID 485367, 2010;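 also: 0% = uninhibited 1x PFK enzyme wells and -100% = no-enzyme wells; nearly all actives have a fitted effect of over 60% in size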
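1.25 nM PFK with 0.5 mM F6P and 0.1 mM ATP in 0.1 M TEA pH 8.0, 5 mM MgCl2, incubated 45 min at room temperature; ADP measured by ADP-Glo luminescence; compounds titrated up to 57 uM.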
VDR inh: Inhibitors of the vitamin D receptor (VDR): qHTS. Vitamin D3 receptor (Homo sapiens), P11473. actives 0.93% (n = 400,000). Potency, µM, without a hit: max response, negative = inhibition, most hits filed as inhibitors. AID 504847, 2011. VDR-SRC2-3 peptide fluorescence polarization, 2 h; also: % is scaled to controls: 0 for no effect and ±100 for the full control effect
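After 23 nl compound addition and a short centrifugation, plates sat for 2 hours at ambient temperature; polarization of fluorescence then indicated loss of VDR binding to peptide SRC2-3.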
Pin1 inh: qHTS Assay to Find Inhibitors of Pin1 | Peptidyl-prolyl cis-trans isomerase NIMA-interacting 1 (Homo sapiens), Q13526 | Pin1 FP peptide displacement, HiFluor488, 10 min | Potency, µM (top dose mostly 115 µM), for inactives: top-dose activity, negative = inhibition, hits mostly inhibitors | actives 0.009% (n = 390,000) | AID 504891, 2011; active = well fitted inhibition curve with a large enough effect in the polarisation, with a control signal flat, not every such curve was filed as active; inconclusive = small, poorly fitted or top-dose-only effect, or effect the other way, or a change in a side signal; inactive = no such curve, though single readings can be large or run the other way; the % refers to the polarisation; also: % is scaled to controls: 0 for no effect and ±100 for the full control effect
Target sequence (Q13526 whole entry, looked up): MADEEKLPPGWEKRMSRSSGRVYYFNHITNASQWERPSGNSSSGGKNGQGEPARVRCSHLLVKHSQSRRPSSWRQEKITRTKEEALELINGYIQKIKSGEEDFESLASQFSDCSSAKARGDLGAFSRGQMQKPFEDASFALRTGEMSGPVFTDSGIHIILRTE
PLK1 PBD block: qHTS for Inhibitors of PLK1-PDB (polo-like kinase 1 - polo-box domain): Primary Screen | Serine/threonine-protein kinase PLK1 (Homo sapiens), P53350 | Plk1 PBD binding of FITC phosphopeptide, fluorescence polarization | Potency, µM, inactives show max response, negative = inhibition, hits mostly inhibitors | actives 2.8% (n = 360,000) | AID 720504, 2013; also: series mostly up to about 57 µM; % is scaled to controls: 0 for no effect and ±100 for the full control effect; nearly all actives have a fitted effect of over 65% in size
TDP1 block: qHTS Assay for Inhibitors of Tyrosyl-DNA Phosphodiesterase (TDP1). Tyrosyl-DNA phosphodiesterase 1 (Homo sapiens), Q9NUW8. recombinant TDP1, AlphaScreen DNA substrate cleavage. Potency, µM (titrated, usually from 130 µM), for the others: at the highest dose activity change, negative = inhibition, hits mostly inhibitors. actives 0.28% (n = 350,000). AID 485290, 2010; also: % is scaled to controls: 0 for no effect and ±100 for the full control effect; nearly all actives have a fitted effect of over 40% in size
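Recombinant E. coli-expressed Tdp1 (1 nM) preincubated with compound 15 min at RT, then 5'-biotin/3'-phosphotyrosine-FITC DNA substrate (15 nM) added for 5 min. AlphaScreen beads (10 ug/ml) added, 10 min RT; tyrosine-FITC cleavage read as signal loss.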
S-ASM inh: Inhibitors of Secretory Acid Sphingomyelinase (S-ASM): qHTS. actives 0.006% (n = 340,000). placental ASM, HMU-PC fluorogenic substrate, 60 min. AID 504937, 2011. Potency, µM (doses to about 57.5 µM), for inactives: at the highest dose activity change, negative = inhibition, hits mostly inhibitors
Target sequence (P17405 47-631 limits assumed): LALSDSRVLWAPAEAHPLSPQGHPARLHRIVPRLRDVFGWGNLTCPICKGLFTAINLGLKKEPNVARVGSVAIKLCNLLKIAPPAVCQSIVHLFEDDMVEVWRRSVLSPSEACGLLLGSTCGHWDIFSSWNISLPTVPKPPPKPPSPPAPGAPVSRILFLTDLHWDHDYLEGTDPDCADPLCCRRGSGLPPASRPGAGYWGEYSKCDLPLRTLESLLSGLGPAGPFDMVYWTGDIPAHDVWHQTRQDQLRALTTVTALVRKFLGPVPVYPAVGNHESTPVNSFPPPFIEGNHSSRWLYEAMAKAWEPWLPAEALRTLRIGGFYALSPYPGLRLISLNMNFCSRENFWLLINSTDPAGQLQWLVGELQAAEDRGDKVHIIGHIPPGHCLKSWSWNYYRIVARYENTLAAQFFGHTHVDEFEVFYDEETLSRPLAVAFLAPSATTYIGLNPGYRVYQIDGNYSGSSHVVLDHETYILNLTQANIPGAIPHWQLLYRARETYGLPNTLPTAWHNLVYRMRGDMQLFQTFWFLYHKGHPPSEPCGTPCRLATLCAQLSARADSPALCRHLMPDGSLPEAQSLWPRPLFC
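Fluorogenic HMU-PC substrate (9 uM final) is turned over by placental ASM in 60 min at 37 C after a 10 min compound preincubation. Reaction ended by alkaline stop (pH 10), with fluorescence read at 386/447 nm.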
Starred values were filed as active, the others as inactive; i = inactive; ? = inconclusive; . = not tested or not shown; [ ] = another dose, or the depositor's remark. In the library only some 3.1% were active in any assay of this set; here they are far more common. Unless noted, calls follow the shape of the dose curve; as a rule, active = well fitted curve in the direction sought with a large enough effect; inconclusive = small, poorly fitted or top-dose-only effect, or another doubt; inactive = no such curve, though single readings can be large; an effect the other way counts as inactive or inconclusive. Potency is read from the fitted curve at half-maximal effect.

SMILES | Tb PFK block | VDR inh | Pin1 inh | PLK1 PBD block | TDP1 block | S-ASM inh
Cc1ccc(NC2CCCN(C(=O)CSc3ccccn3)C2)cc1C (stereo not drawn) | 1% | ? | -7% | 24µM* | 6% | 2%
CCCN1CNc2c(c(=O)[nH]c(=S)n2CCc2cccc(OC)c2OC)C1 | . | -21% | 3% | . | -9% | .
Cc1ccc(C(=O)NCC2CCCO2)cc1N1CCCC1=O (stereo not drawn) | -2% | 7% | -1% | 27µM* | -9% | 3%
O=C(Cn1cnc2sc(-c3ccccc3)cc2c1=O)NCc1ccco1 | 6% | ? | 5% | 2.7µM* | . | -5%
CCCC[C@@H]1CCCO[C@@](C(=O)NCc2ccc(S(C)(=O)=O)cc2)(C(F)(F)F)C1 | . | -17% | -13% | . | 10% | .
O=[N+]([O-])c1ccc(O)c(/C=N/Nc2ccccc2Cl)c1 | -10% | 11% | 5% | 27µM* | 3% | -9%
CCOc1cccc(C=NNc2ccc(S(=O)(=O)Nc3ccccc3C(=O)O)cc2[N+](=O)[O-])c1O | 15% | -9% | ? | ? | 1% | -5%
CC1CN(c2ccc(Oc3ccccc3)cc2)c2nc3c(c(=O)[nH]c(=O)n3C)n2C1 (stereo not drawn) | 2% | -27% | -6% | 27µM* | 0% | -1%
Cc1ccc(C)c(NC(=O)CCc2c(C)nn(-c3ccc(N4CCCC4)nn3)c2C)c1 | . | -2% | -1% | . | 11% | .
Cc1cc(C(=O)N/N=C2/CC(C)CC(C)(C)C2)c(C)o1 (stereo not drawn) | -6% | -29% | 10% | 21µM* | -1% | 3%
Cc1ccc(/C=C/c2onc(C)c2S(=O)(=O)N2CCC(C(=O)N3CC(C)Oc4ccccc43)CC2)cc1 (stereo not drawn) | . | 9% | 17% | . | 4% | .
COC(=O)c1c(N2C(=O)CC(Sc3ccccc3C(=O)O)C2=O)sc2c1CCCC2 (stereo not drawn) | 1% | -4% | 1% | 24µM* | -8% | 4%
CC1=C(/C=C/C(C)=C/C=C/C(C)=C/C(=O)O)C(C)(C)CCC1O (stereo not drawn) | . | 71µM* | . | . | 11% | .
COc1cc(/C=C2/S/C(=N/S(=O)(=O)Cc3ccccc3)NC2=O)c([N+](=O)[O-])cc1OC | -1% | -13% | -17% | 24µM* | 11% | -3%
Cc1cc(C)c2c(c1)c(C)cc1nnc(SCC(=O)c3ccccc3)n12 | . | 10% | 9% | . | 3% | .
O=C(O)COCCN1CCN([C@@H](c2ccccc2)c2ccc(Cl)cc2)CC1 | . | -2% | . | . | 16%[21 µM] | .
CC1=C(/C=C/C(C)=C\C=C\C(C)=C\C=C\C=C(C)\C=C\C=C(C)\C=C\C2=C(C)C[C@@H](O)CC2(C)C)C(C)(C)C[C@H](O)C1 | . | 40µM* | . | . | . | .
O=c1ccc2cc3c4c(c2o1)CCCN4CCC3 | -17% | 2% | ? | 17µM* | . | i
COc1ccc(C(=O)c2coc3ccc(OC(C)=O)cc23)cc1 | 2% | -8% | -1% | -5% | . | 1%
O=C(CSc1nccn1-c1ccc(F)cc1)Nc1ccc(OC(F)(F)F)cc1 | . | 1% | -3% | . | 10% | .
O=C(COc1ccccc1Cl)N(Cc1ccco1)Cc1ccco1 | . | 12% | ? | . | 5% | .
COc1ccc(NC(=O)C(CC(=O)O)C(C)c2ccccc2)cc1 (stereo not drawn) | -2% | ? | -2% | 9.5µM* | 0% | 0%
O=C1CCCC2=C1C(c1ccccc1Cl)N=C(Nc1nc3ccccc3o1)N2 (stereo not drawn) | . | . | -6% | . | 2% | .
CSc1nc(SCC(=O)O)c2sc3nc(-c4ccccc4)c4c(c3c2n1)CCC4 | 2% | -12% | . | 12µM* | ? | 112%
Cc1ccc(C(=O)OCC(=O)NC(=O)c2cccn2C)cc1[N+](=O)[O-] | 1% | ? | -1% | 27µM* | 5% | 1%
SMILES | Tb PFK block | VDR inh | Pin1 inh | PLK1 PBD block | TDP1 block | S-ASM inh
C[C@H](NC(=O)Cc1ccccc1)C(=O)N1CCC2(CC1)NCCc1[nH]cnc12 | 0% | -12% | 5% | 27µM* | 0% | 1%
Cc1ccc(-c2nc3ccc(C(=O)O)cc3nc2-c2ccc(C)cc2)cc1 | 0% | -6% | 1% | 30µM* | 4% | 436%
NC(=O)COc1ccc2cc(-c3ccccc3)c(=O)oc2c1 | 3% | -4% | 5% | -7% | 1% | i
COc1ccc(-c2nc3c(c(SCC(=O)N4CCCCC4)n2)Cc2cc(Cl)ccc2O3)cc1 | . | 89µM* | 3% | . | 6% | .
CSc1nc2c(c(=O)[nH]c(=O)n2C)n1Cc1ccc(Cl)cc1 | -24% | 89µM* | 0% | 6µM* | . | -2%
CCOc1ccc(CNC(=O)C2CCCN(c3nc4c(C)cc(C)cc4s3)C2)cc1 (stereo not drawn) | . | ? | 2% | . | -1% | .
COc1cc2c(C#N)c(N3CCN(C)CC3)nc(N)c2c(N)n1 | 0% | . | . | . | 7% | .
Cc1cccc(S(=O)Cc2ccc(C(=O)NC3CCCCCC3)o2)c1 (stereo not drawn) | . | 6% | 1% | . | 3% | .
CCCC(=O)Nc1ccc(Cl)c(NC(=O)CC)c1 | -6% | -28% | 1% | 27µM* | -2% | 4%
CCN(c1ccc(OC)cc1)S(=O)(=O)c1nnc(NC(=O)COc2ccc(F)cc2)s1 | 22% | -19% | 25% | 27µM* | 7% | 0%
O=C(O)Cn1c(SCCOc2ccc(Cl)cc2)nc2ccccc21 | -1% | -12% | -4% | -13% | 7% | 10%
COc1ccc(C(=O)Nc2ccc3c(c2)N(C2CCCC2)C(=O)c2ccccc2S3)cc1OC | . | 2% | 25% | . | 3% | .
COc1ccc(C(=O)/C=C/C(=O)N(CC(=O)NCCC(C)C)Cc2cccs2)c(O)c1 | -3% | -10% | 27% | 34µM* | 6% | 1%
Cn1c2c(c(=O)n(C)c1=O)C(c1ccccc1Cl)CC(=O)N2 (stereo not drawn) | 3% | -9% | -7% | -15% | 3% | 3%
CC(=O)Nc1ccc(OCc2ccccc2)cc1[N+](=O)[O-] | . | 4% | -9% | -8% | . | -2%
Cn1c(=O)c2c([nH]c(=S)n2Cc2ccc(Cl)cc2)n(C)c1=O | -7% | 79µM* | -2% | 11µM* | . | -4%
O=C1CN(S(=O)(=O)c2cc(Br)ccc2Br)CCN1 | -5% | 17% | 1% | -3% | 1% | 4%
Cc1oc2ncn(CC(C)C)c(=O)c2c1C(=O)NC(C)c1ccccc1 (stereo not drawn) | . | 4% | 2% | . | 5% | .
NC(=O)CSc1nnc(-c2cccc(S(=O)(=O)N3CCCCC3)c2)o1 | -2% | 10% | 4% | -10% | -2% | -1%
Nc1nnc2c(n1)[nH]c1ccccc12 | . | -1% | -6% | . | 8% | .
CN1CCN(Cc2nc3ccccc3c(=O)n2Cc2nc(-c3ccc([N+](=O)[O-])cc3)cs2)CC1 | 4% | -13% | 5% | 30µM* | 5% | -4%
COC(=O)c1cc(=O)nc(NN=C2c3ccccc3-c3ccccc32)s1 | . | . | . | 30µM* | . | .

Compound activity as filed in PubChem.
